From PubChem BioAssay (Tox21)
Inconclusive results are not listed. Activity calls are given as the source filed them. Unless noted, calls follow the shape of the dose curve; as a rule, active = well fitted curve in the direction sought with a large enough effect in the repeat runs; inconclusive = weak or mixed curves; inactive = no such curve, though single readings can be large; an effect the other way counts as inactive or inconclusive.

Legend:
[1] = qHTS assay to identify small molecule agonists of the peroxisome proliferator-activated receptor delta (PPARd) signaling pathway - cell viability counter screen (AID 743211); also: % is scaled to controls: 0 for no effect and ±100 for the full control effect; nearly all actives have a fitted effect of over 55% in size
Procedure, shortened: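 Multiplexed format: after the 2 h room-temperature LiveBLAzer B/G FRET step, CellTiter-Glo was added to the same wells. Luminescence after 30 min gave cell viability; compound exposure was 17 h at 37C.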

[2] = biological target: Bile acid receptor (Homo sapiens) (UniProt Q96RI1); test: qHTS assay to identify small molecule antagonists of the farnesoid-X-receptor (FXR) signaling pathway (AID 743217; active = well fitted inhibition curve with a large enough effect in the signal ratio in the repeat runs, not every such curve was filed as active; the % refers to the signal ratio; also: % is scaled to controls: 0 for no effect and ±100 for the full control effect)
Chain of Bile acid receptor (Homo sapiens) (Q96RI1 whole entry, looked up): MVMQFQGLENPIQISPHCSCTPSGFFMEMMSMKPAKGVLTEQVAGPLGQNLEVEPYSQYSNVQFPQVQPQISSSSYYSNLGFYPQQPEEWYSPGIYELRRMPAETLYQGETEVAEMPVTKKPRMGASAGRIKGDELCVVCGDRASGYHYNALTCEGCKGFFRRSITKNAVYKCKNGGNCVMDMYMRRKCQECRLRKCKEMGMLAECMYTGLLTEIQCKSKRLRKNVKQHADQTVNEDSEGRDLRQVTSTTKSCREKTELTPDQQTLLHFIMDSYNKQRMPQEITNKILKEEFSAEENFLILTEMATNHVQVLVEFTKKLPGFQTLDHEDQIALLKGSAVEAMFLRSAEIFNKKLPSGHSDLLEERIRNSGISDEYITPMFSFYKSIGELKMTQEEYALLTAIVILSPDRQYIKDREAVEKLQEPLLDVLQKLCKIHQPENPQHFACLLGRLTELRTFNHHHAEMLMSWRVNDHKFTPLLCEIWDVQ
Procedure, shortened: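 Cells carrying a UAS-driven beta-lactamase reporter (GeneBLAzer FXR-UAS-bla HEK 293T) were plated and rested 5 h at 37 °C. Compounds in DMSO were added alongside chenodeoxycholic acid agonist at 50 uM final and left 16 h at 37 °C before FRET substrate readout.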

[3] = qHTS assay to identify small molecule agonists of the farnesoid-X-receptor (FXR) signaling pathway - cell viability counter screen (AID 743218); also: % is scaled to controls: 0 for no effect and ±100 for the full control effect; nearly all actives have a fitted effect of over 45% in size
Procedure, shortened: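 Cells were seeded, left 5 h at 37 C and 5% CO2, then dosed with compound in DMSO for 16 h. After the beta-lactamase FRET read, CellTiter-Glo was added and luminescence measured 30 min later.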

[4] = biological target: Bile acid receptor (Homo sapiens) (UniProt Q96RI1); test: qHTS assay to identify small molecule agonists of the farnesoid-X-receptor (FXR) signaling pathway (AID 743220; active = well fitted activation curve with a large enough effect in the signal ratio in the repeat runs, not every such curve was filed as active; the % refers to the signal ratio; also: % is scaled to controls: 0 for no effect and ±100 for the full control effect)
Procedure, shortened: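 FXR-UAS-bla HEK 293T cells carrying a UAS-driven beta-lactamase reporter were plated for 5 h at 37C/5% CO2, then exposed to DMSO-dissolved Tox21 10K compounds for 16 h at 37C. A LiveBLAzer B/G FRET substrate was loaded for 2 h at room temperature before fluorescence reading.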

[5] = biological target: Vitamin D3 receptor (Homo sapiens) (UniProt P11473); test: qHTS assay to identify small molecule agonists of the vitamin D receptor (VDR) signaling pathway (AID 743222; calls by dose curve; also: % is scaled to controls: 0 for no effect and ±100 for the full control effect)
Chain of Vitamin D3 receptor (Homo sapiens) (P11473 whole entry, looked up): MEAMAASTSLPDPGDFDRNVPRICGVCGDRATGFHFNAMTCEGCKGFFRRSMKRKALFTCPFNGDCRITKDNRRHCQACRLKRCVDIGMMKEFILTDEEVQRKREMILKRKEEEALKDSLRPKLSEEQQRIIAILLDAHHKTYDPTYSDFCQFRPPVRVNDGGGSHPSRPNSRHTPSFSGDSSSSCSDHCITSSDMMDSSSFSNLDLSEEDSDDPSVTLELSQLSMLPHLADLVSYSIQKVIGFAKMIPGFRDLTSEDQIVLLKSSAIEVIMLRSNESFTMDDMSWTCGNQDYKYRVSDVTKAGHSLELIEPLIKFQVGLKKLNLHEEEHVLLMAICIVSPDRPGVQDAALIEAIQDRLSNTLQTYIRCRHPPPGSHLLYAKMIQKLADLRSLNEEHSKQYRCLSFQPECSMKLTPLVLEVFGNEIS
Procedure, shortened: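 Cells carrying a VDR-driven beta-lactamase reporter are seeded at 2,000 per well and rested 4 h. Compounds in DMSO are added for 16 h at 37C, and FRET substrate fluorescence is measured after 2 h at room temperature.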

[6] = qHTS assay to identify small molecule agonists of the vitamin D receptor (VDR) signaling pathway - cell viability counter screen (AID 743224); also: series mostly up to about 63 µM; % is scaled to controls: 0 for no effect and ±100 for the full control effect; nearly all actives have a fitted effect of over 50% in size
Procedure, shortened: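 Cells: VDR-bla, 2,000/well, settled 4 h. Treatment: compounds in DMSO, 16 h, 37C/5% CO2. Readout: CellTiter-Glo luminescence after 30 min RT.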

[7] = qHTS assay to identify small molecule antagonists of the vitamin D receptor (VDR) signaling pathway - cell viability counter screen (AID 743225); also: % is scaled to controls: 0 for no effect and ±100 for the full control effect; nearly all actives have a fitted effect of over 50% in size
Procedure, shortened: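 Cytotoxicity toward the VDR-bla HEK 293T line was scored by ATP-based CellTiter-Glo luminescence, read in the wells already used for the beta-lactamase readout after 16 h compound treatment under 3 nM 1-alpha,25-dihydroxyvitamin D3 stimulation.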

[8] = qHTS assay to identify small molecule agonists of the NFkB signaling pathway (AID 1159509; active = well fitted curve in the direction sought with a large enough effect in the signal ratio in the repeat runs, not every such curve was filed as active; the % refers to the signal ratio; also: series mostly up to about 61 µM; % is scaled to controls: 0 for no effect and ±100 for the full control effect)
Procedure, shortened: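 Pathway activation was measured in ME-180 cells stably expressing beta-lactamase under NF-kB response element control. Substrate cleavage was read as the 460/530 nm emission shift after 5 hr compound incubation.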

[9] = qHTS assay to identify small molecule agonists of the NFkB signaling pathway - cell viability counter screen (AID 1159515; calls by dose curve; also: series mostly up to about 61 µM; % is scaled to controls: 0 for no effect and ±100 for the full control effect; nearly all actives have a fitted effect of over 55% in size)
Procedure, shortened: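 Cells are seeded (2,000 NFkB-bla ME-180 per well), rested overnight, and dosed with DMSO-dissolved compounds for 5 hr at 37 C. Viability is then read by CellTiter-Glo luminescence after 30 min at room temperature.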

[10] = qHTS assay to identify small molecule agonists of the endoplasmic reticulum stress response signaling pathway (AID 1159516; active = well fitted activation curve with a large enough effect in the signal ratio in the repeat runs, not every such curve was filed as active; the % refers to the signal ratio; also: % is scaled to controls: 0 for no effect and ±100 for the full control effect)
Procedure, shortened: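 Cells are seeded at 1,500 per well and incubated overnight. Compounds in DMSO are added for 5 hr at 37 C, then beta-lactamase FRET substrate for 2 hr at room temperature, and fluorescence at 460 and 530 nm is measured.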

[11] = qHTS assay to identify small molecule agonists of the endoplasmic reticulum stress response signaling pathway - cell viability counter screen (AID 1159517; calls by dose curve;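 also: HeLa cells carrying an ER stress response element beta-lactamase reporter; series mostly up to about 61 µM; % is scaled to controls: 0 for no effect and ±100 for the full control effect; nearly all actives have a fitted effect of over 50% in size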)
Procedure, shortened: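 ESRE-bla HeLa cells (1,500/well) were plated overnight at 37 C and exposed to compounds for 5 hr. After the 2 hr beta-lactamase substrate read, CellTiter-Glo went into the same wells, and luminescence was read after 30 min at room temperature.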

[12] = qHTS assay to identify small molecule antagonists of the retinoid-related orphan receptor gamma (ROR-gamma) signaling pathway - cell viability counter screen (AID 1159520); also: % is scaled to controls: 0 for no effect and ±100 for the full control effect; nearly all actives have a fitted effect of over 50% in size
Procedure, shortened: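 Cytotoxicity was read from cellular ATP (CellTiter-Glo luminescence) after 16 hr at 37 C with 1 uM doxycycline induction. The inducer was added 2 hr after compound transfer to Tet-on ROR gamma CHO cells.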

[13] = biological target: Nuclear receptor ROR-gamma (Homo sapiens) (UniProt P51449); test: qHTS assay to identify small molecule antagonists of the retinoid-related orphan receptor gamma (ROR-gamma) signaling pathway (AID 1159521)
Procedure, shortened: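 Readout: ONE-Glo luciferase luminescence, 30 min at room temperature. System: Tet-on RORγ CHO, RORE-LUC. Sequence: compound 2 h, doxycycline 1 uM final, 16 h at 37 C.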

[14] = qHTS assay to identify small molecule agonists of the AP-1 signaling pathway (AID 1159526; calls by dose curve; also: % is scaled to controls: 0 for no effect and ±100 for the full control effect)
[15] = biological target: Peroxisome proliferator-activated receptor delta (Homo sapiens) (UniProt Q03181); test: qHTS assay to identify small molecule agonists of the peroxisome proliferator-activated receptor delta (PPARd) signaling pathway (AID 743212; calls by dose curve; also: % is scaled to controls: 0 for no effect and ±100 for the full control effect)
Chain of Peroxisome proliferator-activated receptor delta (Homo sapiens) (Q03181 whole entry, looked up): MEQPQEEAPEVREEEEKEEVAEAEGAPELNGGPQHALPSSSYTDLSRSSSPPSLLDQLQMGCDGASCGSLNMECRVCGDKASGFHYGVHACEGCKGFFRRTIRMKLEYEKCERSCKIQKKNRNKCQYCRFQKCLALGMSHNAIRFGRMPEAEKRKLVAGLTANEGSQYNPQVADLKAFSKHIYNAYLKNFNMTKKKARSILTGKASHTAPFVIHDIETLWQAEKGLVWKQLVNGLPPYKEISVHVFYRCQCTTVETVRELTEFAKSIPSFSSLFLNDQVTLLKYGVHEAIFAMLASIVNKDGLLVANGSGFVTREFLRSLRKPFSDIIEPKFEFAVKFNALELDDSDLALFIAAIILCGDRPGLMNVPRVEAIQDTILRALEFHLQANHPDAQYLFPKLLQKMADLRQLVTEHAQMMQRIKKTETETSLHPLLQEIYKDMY
Procedure, shortened: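 Beta-lactamase reporter readout: a ratiometric FRET signal from the LiveBLAzer substrate after 2 h at room temperature. Compound exposure at 37 °C in PPARδ-bla HEK293H cells driven by an upstream activator sequence.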

[16] = biological target: Peroxisome proliferator-activated receptor delta (Homo sapiens) (UniProt Q03181); test: qHTS assay to identify small molecule antagonists of the peroxisome proliferator-activated receptor delta (PPARd) signaling pathway (AID 743215; active = well fitted inhibition curve with a large enough effect in the signal ratio in the repeat runs, not every such curve was filed as active; the % refers to the signal ratio)
Procedure, shortened: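 Cells: HEK293H with a UAS-driven beta-lactamase reporter responsive to PPARd. Compounds were co-added with L165041 (300 nM, final) and incubated 17 h at 37 C before a 2 h room-temperature FRET substrate step and fluorescence reading.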

[17] = qHTS assay to identify small molecule antagonists of the farnesoid-X-receptor (FXR) signaling pathway - cell viability counter screen (AID 743221; active = well fitted cell-killing curve with a large enough effect in the repeat runs, not every such curve was filed as active)
Procedure, shortened: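 CellTiter-Glo, 30 min RT, luminescence; same wells as the LiveBLAzer FRET read. Cells: FXR-UAS-bla HEK 293T. Treatment: compound with chenodeoxycholic acid 50 uM final, 16 h at 37 C.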

[18] = qHTS assay to identify small molecule antagonists of the peroxisome proliferator-activated receptor delta (PPARd) signaling pathway - cell viability counter screen (AID 743213)
Procedure, shortened: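 HEK293H cells with the PPARd UAS-bla reporter, co-treated 17 h at 37 C with compounds and L165041 (300 nM final), were lysed with CellTiter-Glo. Luminescence indicated viable cell content.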

[19] = biological target: Vitamin D3 receptor (Homo sapiens) (UniProt P11473); test: qHTS assay to identify small molecule antagonists of the vitamin D receptor (VDR) signaling pathway (AID 743223; active = well fitted inhibition curve with a large enough effect in the signal ratio in the repeat runs, not every such curve was filed as active; the % refers to the signal ratio; also: % is scaled to controls: 0 for no effect and ±100 for the full control effect)
Procedure, shortened: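 After VDR-bla cells are plated and left 4 h at 37C, DMSO-dissolved compounds and 3 nM (final) calcitriol agonist are added. Incubation continues 16 h at 37C; FRET beta-lactamase substrate then develops 2 h at room temperature.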

[20] = qHTS assay to identify small molecule agonists of the AP-1 signaling pathway - cell viability counter screen (AID 1159525; calls by dose curve; also: nearly all actives have a fitted effect of over 55% in size)
Procedure, shortened: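 Intracellular ATP by Cell Titer Glo luminescence (30 min, RT) in the same ME-180 AP-1-bla wells after the 5 h compound exposure at 37 °C. Normalised to tetra n-octyl ammonium bromide and DMSO controls.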

O=C(O)c1cccnc1Nc1cccc(C(F)(F)F)c1
inactive: Potency [1] | outcome [2] | Potency [3] | outcome [4] | outcome [5] | outcome [6] | outcome [7] | outcome [8] | outcome [9] | outcome [10] | outcome [11] | Potency [12] | Potency [13] | Potency [14]

O=[N+]([O-])c1cccc(I)c1
inactive: Potency [1] | Potency [15] | outcome [16] | Potency [3] | Potency [17] | outcome [5] | outcome [6] | outcome [7] | outcome [8] | outcome [9] | outcome [10] | outcome [11] | Potency [12] | Potency [13] | Potency [14]

C1=COCCC1
inactive: Potency [1] | Potency [15] | Potency [18] | outcome [16] | outcome [2] | Potency [3] | Potency [17] | outcome [5] | outcome [19] | outcome [6] | outcome [7] | outcome [8] | outcome [10] | outcome [11] | Potency [12] | Potency [13] | Potency [14]

Cc1ccc(NC(=O)c2ccc(CN3CCN(C)CC3)cc2)cc1Nc1nccc(-c2cccnc2)n1
inactive: Potency [3] | Potency [17] | outcome [8] | outcome [10] | outcome [11] | Potency [12] | Potency [13] | outcome [20] | Potency [14]

Nc1ccc(C(=O)Oc2ccccc2)c(O)c1
inactive: Potency [1] | Potency [15] | Potency [18] | outcome [2] | Potency [3] | outcome [4] | Potency [17] | outcome [5] | outcome [19] | outcome [6] | outcome [7] | outcome [8] | outcome [10] | outcome [11] | Potency [12] | Potency [13] | outcome [20] | Potency [14]

Nc1ncnc2c1ncn2[C@@H]1O[C@H](CO)[C@@H](O)[C@H]1O
inactive: Potency [1] | Potency [18] | outcome [2] | Potency [3] | Potency [17] | outcome [5] | outcome [19] | outcome [6] | outcome [7] | outcome [8] | outcome [10] | outcome [11] | Potency [12] | Potency [13] | outcome [20] | Potency [14]

CC(CN=Cc1ccccc1O)N=Cc1ccccc1O (configuration not stated)
inactive: Potency [1] | Potency [15] | Potency [18] | outcome [16] | Potency [3] | Potency [17] | outcome [6] | outcome [8] | outcome [10] | outcome [11] | Potency [12] | Potency [13] | outcome [20] | Potency [14]

CCCCCC1CCC(=O)O1 (configuration not stated)
inactive: Potency [1] | Potency [15] | Potency [18] | outcome [2] | Potency [3] | Potency [17] | outcome [5] | outcome [19] | outcome [6] | outcome [8] | outcome [10] | outcome [11] | Potency [12] | Potency [13] | outcome [20] | Potency [14]

CCOC(C)OCC
inactive: Potency [1] | Potency [18] | Potency [3] | Potency [17] | outcome [5] | outcome [19] | outcome [6] | outcome [7] | outcome [8] | outcome [10] | outcome [11] | Potency [12] | Potency [13] | outcome [20] | Potency [14]

CCC(CC)C(=O)O
inactive: Potency [1] | Potency [15] | Potency [18] | outcome [16] | Potency [3] | outcome [5] | outcome [19] | outcome [6] | outcome [7] | outcome [8] | outcome [10] | outcome [11] | Potency [12] | Potency [13] | outcome [20] | Potency [14]

O=C(OCCCCCOC(=O)c1ccccc1)c1ccccc1
inactive: Potency [1] | Potency [15] | Potency [18] | outcome [16] | Potency [3] | Potency [17] | outcome [6] | outcome [7] | outcome [8] | outcome [10] | outcome [11] | Potency [12] | Potency [13] | Potency [14]

CC(=O)OCC(=O)[C@@]1(O)CC[C@H]2[C@@H]3CCC4=CC(=O)C=C[C@]4(C)[C@@]3(F)[C@@H](O)C[C@@]21C
inactive: Potency [1] | Potency [18] | Potency [3] | Potency [17] | outcome [6] | outcome [7] | outcome [8] | outcome [10] | outcome [11] | Potency [12] | Potency [13] | outcome [20] | Potency [14]

CCC1=C(C)CN(C(=O)NCCc2ccc(S(=O)(=O)NC(=O)NC3CCC(C)CC3)cc2)C1=O (configuration not stated)
inactive: Potency [1] | Potency [15] | Potency [18] | outcome [16] | Potency [3] | Potency [17] | outcome [5] | outcome [19] | outcome [6] | outcome [7] | outcome [8] | outcome [10] | outcome [11] | Potency [12] | Potency [13] | outcome [20] | Potency [14]

CC(Cc1ccccc1)(NC(=O)CN)c1ccccc1 (configuration not stated)
inactive: Potency [1] | Potency [15] | outcome [16] | Potency [3] | outcome [4] | Potency [17] | outcome [5] | outcome [19] | outcome [6] | outcome [7] | outcome [8] | outcome [10] | outcome [11] | Potency [12] | Potency [13] | outcome [20]

CS(C)=O
inactive: Potency [1] | Potency [15] | Potency [18] | outcome [16] | outcome [2] | Potency [3] | Potency [17] | outcome [5] | outcome [7] | outcome [8] | outcome [10] | outcome [11] | Potency [12] | Potency [13] | outcome [20] | Potency [14]

COC=O
inactive: activity change, negative = cytotoxicity [1] -28.1% [at 5.95 µM] | activation [15] -8.76% [at 5.95 µM] | viability change, negative = cytotoxic [3] 22% [at 5.95 µM] | activity change, negative = cytotoxicity [17] 10.8% [at 5.95 µM] | viability change, negative = cytotoxic [7] 18% [at 6.95 µM] | activation [8] 0.465% [at 6.95 µM] | activation [10] -0.899% [at 6.95 µM] | activity change, negative = cytotoxicity [11] -18.1% [at 6.95 µM] | activity, negative = cytotoxicity [12] -1.04% [at 8.39 µM] | activity change, negative = inhibition [13] -0.709% [at 8.39 µM] | viability change, negative = cytotoxic [20] 12.8% [at 6.97 µM] | activation [14] -1.7% [at 6.97 µM]

Oc1ccc(Oc2ccccc2)cc1
inactive: Potency [1] | Potency [15] | Potency [18] | outcome [16] | outcome [2] | Potency [3] | outcome [4] | Potency [17] | outcome [5] | outcome [19] | outcome [6] | outcome [7] | outcome [8] | outcome [10] | outcome [11] | Potency [12] | Potency [13] | outcome [20] | Potency [14]
